Experimental findings from PubChem BioAssay (NCI) are described below.

This is part of a sample that, as a whole, favours compounds with a hit. Of some 83,000 tested, about 20% had one in any assay.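 Interpretation: 100, growth as untreated; towards 0, rising growth inhibition; 0, no net growth; 0 to -100, cell death. Compounds scoring below 10 were considered active.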 Values without a mark were called inactive. Active and inactive are the calls of the source.

What all share (experiment): NCI-60 one-dose screen, 48 h (100 = growth as untreated, 0 = no growth, -100 = all killed)
The subject of one test is NCI-H23 lung. Particulars: 10 µM unless noted.
The test system of the next test is NCI-H226 lung. The settings on record: 10 µM unless noted.
The next test concerns NCI-H322M lung. The settings on record: 10 µM unless noted.
The subject of a further test is HOP-62 NSCLC. Particulars: 10 µM unless noted.
The test system of another test is NCI-H460 lung. Particulars: 10 µM unless noted.
In a further test the test system is HOP-92 NSCLC. Particulars: 10 µM unless noted.
Another test concerns NCI-H522 lung. The settings on record: 10 µM unless noted.
For a further test, the system named is A549/ATCC NSCLC. The settings on record: 10 µM unless noted.
The next test has as its system 786-0 renal. The settings on record: 10 µM unless noted.
The next test deals with COLO 205 colon. Particulars: 10 µM unless noted.
The subject of the next test is DU-145 prostate. Particulars: 10 µM unless noted.
A further test concerns MALME-3M melanoma. Particulars: 10 µM unless noted.
Another test has as its system MDA-MB-231 breast. Particulars: 10 µM unless noted.
The next test deals with RXF 393 renal. The settings on record: 10 µM unless noted.
The subject of the next test is SF-268 CNS. Particulars: 10 µM unless noted.
For a further test, the system named is SF-295 CNS. The settings on record: 10 µM unless noted.
In a further test the test system is SF-539 CNS. The settings on record: 10 µM unless noted.
A further test relates to M14 melanoma. The settings on record: 10 µM unless noted.
Another test deals with UACC-257 melanoma. The settings on record: 10 µM.

For `O=c1cc(-c2ccccc2)nc2sc(-c3c[nH]c4ccc(F)cc34)nn12`, the growth in the test with NCI-H23 lung is 73.2%; with NCI-H226 lung, 41%; with NCI-H322M lung it was 61.2%; in the test with HOP-62 NSCLC, 19.1%; in the test with NCI-H460 lung, 17.2%; in the test with HOP-92 NSCLC it was -1.32% (active). For the same compound, the growth in the test with NCI-H522 lung was 62.6%; with A549/ATCC NSCLC, 58.7%; in the test on 786-0 renal, 15.8%; with COLO 205 colon it was 74.7%; in the test on DU-145 prostate, 63.3%; in the test on MALME-3M melanoma, 21.9%. The growth is 51.8% with MDA-MB-231 breast; 40.5% with RXF 393 renal; 82.9% in the test with SF-268 CNS; 82.9% with SF-295 CNS; 68% in the test on SF-539 CNS; 63.5% in the test with M14 melanoma.
For the compound `COc1ccc([C@H]2[C@H](O)C(=O)N2c2cc(OC)c(OC)c(OC)c2)cc1`, the growth is 12.6% with NCI-H23 lung; 19.5% with NCI-H226 lung; 47.9% in the test with NCI-H322M lung; 26.2% with HOP-62 NSCLC; 3.39% (active) in the test with NCI-H460 lung; -4.93% (active) in the test on HOP-92 NSCLC. The growth was -20.8% (active) in the test with NCI-H522 lung; 21.6% in the test with A549/ATCC NSCLC; 19.5% in the test with 786-0 renal; -74.6% (active) with COLO 205 colon; 17.8% with DU-145 prostate; 59.9% in the test with MALME-3M melanoma. The growth in the test with MDA-MB-231 breast was 25%; in the test on RXF 393 renal, 21.8%; with SF-268 CNS, 47.5%; in the test with SF-295 CNS it was 14.1%; in the test with SF-539 CNS, -20.3% (active); with M14 melanoma it was 10.3%.
Regarding `CCOC(=O)CC(=O)CSC1=NC2C(NN1)N(C)C(=O)N2C` (configuration not stated), the growth was 75.5% with NCI-H23 lung; 100% in the test on NCI-H226 lung; 103% with NCI-H322M lung; 107% with HOP-62 NSCLC; 105% in the test with NCI-H460 lung; 88.7% in the test on HOP-92 NSCLC. Further, the growth in the test on NCI-H522 lung was 72.8%; with A549/ATCC NSCLC, 102%; with 786-0 renal it was 103%; with COLO 205 colon, 108%; in the test with DU-145 prostate, 90.2%; in the test with MALME-3M melanoma, 61.6%. Also, the growth with MDA-MB-231 breast was 75.3%; with RXF 393 renal, 105%; in the test on SF-268 CNS, 99.4%; in the test on SF-295 CNS it was 102%; with SF-539 CNS, 91.5%; in the test with M14 melanoma, 81.3%.
For the compound `Cc1ccc(/C=C/c2nn3c(-c4ccco4)nnc3s2)cc1`, the growth is 104% in the test with NCI-H23 lung; 100% in the test with NCI-H226 lung; 94% in the test on NCI-H322M lung; 114% with HOP-62 NSCLC; 99.9% in the test with NCI-H460 lung; 107% with HOP-92 NSCLC. The growth with NCI-H522 lung was 94.4%; in the test with A549/ATCC NSCLC it was 97.8%; in the test on 786-0 renal, 88.4%; in the test on COLO 205 colon, 102%; with DU-145 prostate, 99.7%; in the test with MALME-3M melanoma, 106%. Also, the growth was 110% in the test on MDA-MB-231 breast; 95.5% with RXF 393 renal; 104% in the test with SF-268 CNS; 95.7% in the test on SF-295 CNS; 94.7% in the test on SF-539 CNS; 112% in the test with UACC-257 melanoma. In addition, the growth in the test on M14 melanoma is 94.8%.
As for `O=C1c2c(c3c4ccc(Br)cc4oc3c3[nH]c4ccccc4c23)C(=O)N1CCO`, the growth in the test on NCI-H23 lung is 46.3%; in the test with NCI-H226 lung it was 33.3%; with NCI-H322M lung, 68.1%; with HOP-62 NSCLC, 12.2%; with NCI-H460 lung, 3.9% (active); in the test on HOP-92 NSCLC it was 62.3%. Also, the growth in the test with NCI-H522 lung was 43.8%; in the test with A549/ATCC NSCLC it was 48.7%; in the test with 786-0 renal it was 30.9%; in the test with COLO 205 colon, 52.4%; in the test with DU-145 prostate it was 35%; in the test with MALME-3M melanoma, 65.4%. For the same compound, the growth was 65.1% in the test on MDA-MB-231 breast; 57.1% with RXF 393 renal; 49.2% with SF-268 CNS; 20.8% in the test on SF-295 CNS; 17.1% in the test with SF-539 CNS; 29.8% in the test on M14 melanoma.
As to `CS(=O)(=O)c1nccc(-c2c(-c3ccc(F)c(OCCc4ccccc4)c3)nc3sccn23)n1`, the growth in the test on NCI-H23 lung was 100%; in the test with NCI-H226 lung, 89.2%; in the test with NCI-H322M lung, -26.9% (active); in the test on HOP-62 NSCLC, 103%; with NCI-H460 lung, 28.8%; in the test with HOP-92 NSCLC, 50.1%. Also, the growth with NCI-H522 lung was -12.5% (active); in the test on A549/ATCC NSCLC, 99%; in the test on 786-0 renal, 98.2%; with COLO 205 colon, 112%; in the test with DU-145 prostate, -87.9% (active); in the test with MALME-3M melanoma it was 119%. Also, the growth in the test on MDA-MB-231 breast was 89.4%; in the test with RXF 393 renal it was 99.1%; in the test with SF-268 CNS it was 98.7%; in the test on SF-295 CNS, 97.2%; in the test with SF-539 CNS, 93%; with UACC-257 melanoma, -16.4% (active). For the same compound, in the test with M14 melanoma, the growth is 83.2%.
As to `O=c1cc(-c2ccccc2)nc2sc(-c3c[nH]c4ccc(Br)cc34)nn12`, the growth with NCI-H23 lung was 104%; in the test with NCI-H226 lung it was 87.6%; in the test on NCI-H322M lung, 92.8%; in the test on HOP-62 NSCLC, 107%; in the test with NCI-H460 lung it was 106%; in the test on HOP-92 NSCLC, 86%. Further, the growth in the test with NCI-H522 lung was 86.2%; with A549/ATCC NSCLC, 97.6%; with 786-0 renal, 92.6%; in the test with COLO 205 colon, 104%; in the test with DU-145 prostate it was 103%; in the test on MALME-3M melanoma, 104%. Moreover, the growth is 89.8% in the test on MDA-MB-231 breast; 104% in the test on RXF 393 renal; 102% in the test with SF-268 CNS; 99.8% in the test with SF-295 CNS; 96.3% in the test on SF-539 CNS; 105% in the test with M14 melanoma.
In the case of `C=CCn1c(SCC(=O)Nc2cccc(C(=O)/C=C/c3ccccc3Cl)c2)nc2ccccc2c1=O`, the growth with NCI-H23 lung was 94.7%; in the test on NCI-H226 lung, 91.8%; in the test on NCI-H322M lung, 92%; with HOP-62 NSCLC it was 108%; in the test with NCI-H460 lung, 93%; in the test with HOP-92 NSCLC, 70.7%. Further, the growth was 84.8% with NCI-H522 lung; 86.2% in the test with A549/ATCC NSCLC; 88% in the test with 786-0 renal; 113% in the test with COLO 205 colon; 93.7% with DU-145 prostate; 96.9% with MALME-3M melanoma. Moreover, the growth is 93.8% in the test with MDA-MB-231 breast; 94.3% in the test on RXF 393 renal; 88.4% in the test with SF-268 CNS; 93.8% in the test on SF-295 CNS; 86.6% in the test with SF-539 CNS; 107% with UACC-257 melanoma. Moreover, the growth with M14 melanoma is 87.5%.
